Reference: PubChem BioAssay (NCI)
About 83,000 compounds went through this panel and 20% of them were active in at least one assay; those are over-represented in the sample as a whole.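 Treatment: one concentration, 48 hours, 96-well format. Scoring: percent growth, with anything below 10 considered active.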 Calls of active or inactive are those of the source.

Legend:
Assay in all cases: NCI-60 one-dose screen, 48 h (100 = growth as untreated, 0 = no growth, -100 = all killed)
Conditions in all cases: 10 µM
[1] = system: HCT-15 colon
[2] = system: HT29 colon
[3] = system: SNB-75 CNS
[4] = system: SNB-19 CNS
[5] = system: PC-3 prostate
[6] = system: SK-MEL-5 melanoma
[7] = system: LOX IMVI melanoma
[8] = system: SK-MEL-28 melanoma
[9] = system: EKVX NSCLC
[10] = system: SN12C renal
[11] = system: UO-31 renal
[12] = system: TK-10 renal
[13] = system: ACHN renal
[14] = system: CAKI-1 renal
[15] = system: A498 renal
[16] = system: CCRF-CEM leukemia
[17] = system: MOLT-4 leukemia
[18] = system: U251 CNS
[19] = system: UACC-62 melanoma
[20] = system: SK-MEL-2 melanoma

Measured: growth

COc1ccc(/C=C2\CCCC3=C2N=C2SC(C)=CN2C3c2ccc(OC)cc2)cc1 (stereo not given)
inactive: [1] 102% | [2] 104% | [3] 97.7% | [4] 100% | [5] 99.9% | [6] 92.3% | [7] 91.5% | [8] 96.2% | [9] 99.4% | [10] 104% | [11] 82.1% | [12] 116% | [13] 106% | [14] 96.4% | [15] 76.8% | [16] 104% | [17] 103%

C1CN(CC2CCC(CN3CCOCC3)O2)CCO1 (stereo not given)
inactive: [1] 101% | [3] 96.5% | [4] 105% | [18] 108% | [5] 105% | [6] 105% | [19] 106% | [7] 93.2% | [8] 105% | [20] 107% | [9] 100% | [10] 106% | [11] 93.6% | [12] 95.8% | [13] 38.9% | [15] 117% | [16] 50.4% | [17] 68.2%

O=C(O)c1ccc(-n2cc(CNc3ccc(Cl)cc3)c(-c3ccccc3)n2)cc1
inactive: [1] 70.5% | [3] 78.4% | [4] 94.8% | [18] 93.5% | [5] 97.2% | [6] 87.6% | [19] 67.6% | [7] 74.3% | [8] 92.8% | [20] 78.5% | [9] 78.1% | [10] 94.9% | [11] 82.4% | [12] 91.7% | [13] 79.5% | [14] 88.8% | [15] 91.4% | [17] 82.4%

CCCN1CN2C(=O)N3CN(CCC)CN4C(=S)N(C1)C2C34 (stereo not given)
inactive: [1] 98.2% | [2] 99.5% | [3] 81% | [4] 101% | [5] 91.5% | [6] 107% | [7] 103% | [8] 93.4% | [9] 95.2% | [10] 100% | [11] 94.6% | [12] 93.2% | [13] 94.4% | [14] 90.4% | [15] 108% | [17] 103%

CCOC(=O)c1cc(C(=O)c2cc(OC)cc(OC)c2)n2nc(C)ccc12
inactive: [1] 32.2% | [3] 18% | [4] 39.4% | [18] 23.1% | [5] 25% | [6] 30.6% | [19] 46.7% | [7] 48.7% | [8] 78.7% | [20] 15.9% | [9] 75.5% | [10] 58.1% | [12] 65% | [13] 60.5% | [16] 13.7% | [17] 29.5%
active: [15] -1.92%

O=C1c2ccccc2C(=O)N1CCCCNc1ccccc1
inactive: [1] 96.8% | [3] 90.8% | [4] 96.8% | [18] 86.3% | [5] 75.5% | [6] 105% | [19] 96% | [7] 117% | [8] 113% | [20] 121% | [9] 127% | [10] 50.4% | [12] 117% | [13] 104% | [14] 101% | [15] 70.2% | [16] 21.3% | [17] 49.7%

COc1ccc(-c2nc(-c3nc4ccc(C)cc4[nH]3)cc3c2[nH]c2ccccc23)cc1
inactive: [1] 29.7% | [2] 30% | [4] 84.1% | [18] 34.8% | [5] 43.8% | [6] 35.6% | [19] 21% | [7] 25.8% | [8] 71.7% | [10] 28.5% | [12] 45% | [13] 26.8% | [14] 44.4% | [15] 68% | [16] 29.4% | [17] 21.9%
active: [20] 9.81%

O=C(Nc1nc(-c2ccccc2)nc2c1sc(=S)n2-c1ccccc1)C(F)(F)F
inactive: [1] 88.4% | [3] 96.5% | [4] 105% | [18] 90.6% | [5] 79.5% | [6] 90.4% | [19] 86% | [7] 84.4% | [8] 104% | [20] 104% | [9] 97.2% | [10] 95.3% | [11] 81.2% | [12] 117% | [13] 91.3% | [15] 80.4% | [16] 80.8% | [17] 77.2%

CCCCN(CCCC)C(=O)[C@H](CC)[C@@H]1CC[C@@H](C)[C@@H]([C@H](C)[C@@H](O)[C@@H](C)C(=O)[C@H](CC)C2O[C@]3(C=C[C@@H](O)[C@]4(CC[C@@](C)([C@H]5CC[C@](O)(CC)[C@H](C)O5)O4)O3)[C@H](C)C[C@@H]2C)O1 (stereo not given in full)
inactive: [4] 15.3% | [18] 13.9% | [19] 12.2% | [8] 39.8% | [12] 18.6% | [17] 11.8%
active: [1] -5.99% | [3] -12.4% | [5] 4.26% | [6] -92% | [7] 2.12% | [20] -12.4% | [9] -8.73% | [10] 3.56% | [13] 7.05% | [14] -3.74% | [15] -14.6%

Cc1c(C(N)=O)sc2c1c(=O)n(Cc1ccccc1)c1nnc(-c3ccc(Br)cc3)n21
active: [6] -38.2% | [19] 6.17% | [7] 5.15% | [14] 1.27%
inactive: [1] 25.3% | [2] 28.6% | [4] 51.8% | [18] 11.5% | [5] 37.2% | [8] 46.2% | [20] 42.5% | [9] 36.7% | [10] 32.8% | [12] 47.4% | [13] 10.1% | [15] 56%

C=C(C)[C@@H]1CC[C@]2(COCCC#N)CC[C@]3(C)[C@H](CC[C@@H]4[C@@]5(C)Cc6c([nH]c7ccccc67)C(C)(C)[C@@H]5CC[C@]43C)[C@@H]12
inactive: [1] 102% | [3] 90.9% | [4] 99.1% | [18] 102% | [5] 92.9% | [6] 98.2% | [19] 105% | [7] 92.1% | [8] 100% | [20] 110% | [9] 116% | [10] 98.7% | [11] 94.2% | [12] 100% | [13] 95.2% | [15] 106% | [17] 86.1%

CC(=O)COc1ccc(Cl)cc1Cl
inactive: [1] 107% | [2] 105% | [4] 118% | [18] 97.9% | [5] 102% | [6] 99.8% | [19] 96.7% | [7] 94.9% | [8] 113% | [20] 113% | [9] 93% | [10] 95.3% | [12] 105% | [13] 116% | [14] 107% | [15] 82.9%

COc1cc(/C=C2\CCCC3=C2N=C2SC(C)=CN2C3c2cc(OC)c(OC)c(OC)c2)cc(OC)c1OC (stereo not given)
inactive: [3] 59.4% | [4] 52.7% | [5] 44.5% | [9] 19.6% | [14] 11.1%
active: [1] -65.4% | [2] -49.1% | [6] -71.6% | [7] -70.4% | [8] -51.6% | [20] -19.6% | [10] -23.6% | [12] 2.25% | [13] -78.6% | [15] -30.9% | [16] 1.41% | [17] 1.02%

COC(=O)c1c[nH]c2cc(OC(C)C)c(OC(C)C)cc2c1=O
active: [18] 6.2%
inactive: [1] 101% | [2] 95.6% | [4] 105% | [5] 93.1% | [6] 98.3% | [7] 95.9% | [8] 117% | [9] 98.8% | [10] 108% | [11] 84% | [12] 113% | [13] 100% | [14] 97.2% | [15] 103% | [17] 109%

COc1ccc(/C=C2\CCCC3=C2NC(N)=NC3c2ccc(OC)cc2)cc1 (stereo not given)
inactive: [1] 92.9% | [3] 87.4% | [4] 92.1% | [18] 90.6% | [5] 86.7% | [6] 56.2% | [19] 68% | [7] 73.6% | [8] 98.5% | [20] 98.2% | [9] 92.1% | [10] 86.7% | [11] 72.8% | [13] 98.3% | [14] 90.1% | [15] 84.5% | [16] 87.6% | [17] 84.2%

COc1ccc(-c2nn(-c3cccc(Cl)c3)cc2-c2cc(-c3ccccc3)nc(N)n2)cc1
inactive: [1] 44.5% | [2] 19.5% | [3] 89.9% | [4] 75.2% | [5] 40% | [6] 73.3% | [8] 83.8% | [20] 83.6% | [9] 58.2% | [10] 35.8% | [11] 60.8% | [12] 86% | [13] 71.1% | [16] 41.1%
active: [7] -84.1% | [17] 6.55%

CN(C)CCN(Cc1ccccc1)c1ccc2ccccc2n1
inactive: [1] 98% | [3] 82% | [4] 95.6% | [18] 94.2% | [5] 81.4% | [6] 91.7% | [19] 92.9% | [7] 88.8% | [8] 101% | [20] 103% | [9] 109% | [10] 93.8% | [11] 76.2% | [12] 93.1% | [13] 95.8% | [15] 119% | [16] 88.6% | [17] 104%
